Test results: PubChem BioAssay
Activity calls are given as the source filed them.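 Rule for the calls: active = compound raising the membrane signal above positive-control mean plus 3 SD in both repeats, and a primary screen hit; inactive = the rest.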

Target: Short transient receptor potential channel 6 (Mus musculus) (UniProt Q61143)
Assay: positive modulators of mouse TRPC6 channel – HEK293 cells, membrane potential dye, duplicate, selectivity assay for TRPC4 potentiator project, confirmation (AID 434952)
Details: HEK293 TRPC6, membrane potential dye fluorescence, at 10 µM, maximal acetylcholine added after compound; stronger effect = higher value

Sequence of Short transient receptor potential channel 6 (Mus musculus) (Q61143 whole entry, looked up): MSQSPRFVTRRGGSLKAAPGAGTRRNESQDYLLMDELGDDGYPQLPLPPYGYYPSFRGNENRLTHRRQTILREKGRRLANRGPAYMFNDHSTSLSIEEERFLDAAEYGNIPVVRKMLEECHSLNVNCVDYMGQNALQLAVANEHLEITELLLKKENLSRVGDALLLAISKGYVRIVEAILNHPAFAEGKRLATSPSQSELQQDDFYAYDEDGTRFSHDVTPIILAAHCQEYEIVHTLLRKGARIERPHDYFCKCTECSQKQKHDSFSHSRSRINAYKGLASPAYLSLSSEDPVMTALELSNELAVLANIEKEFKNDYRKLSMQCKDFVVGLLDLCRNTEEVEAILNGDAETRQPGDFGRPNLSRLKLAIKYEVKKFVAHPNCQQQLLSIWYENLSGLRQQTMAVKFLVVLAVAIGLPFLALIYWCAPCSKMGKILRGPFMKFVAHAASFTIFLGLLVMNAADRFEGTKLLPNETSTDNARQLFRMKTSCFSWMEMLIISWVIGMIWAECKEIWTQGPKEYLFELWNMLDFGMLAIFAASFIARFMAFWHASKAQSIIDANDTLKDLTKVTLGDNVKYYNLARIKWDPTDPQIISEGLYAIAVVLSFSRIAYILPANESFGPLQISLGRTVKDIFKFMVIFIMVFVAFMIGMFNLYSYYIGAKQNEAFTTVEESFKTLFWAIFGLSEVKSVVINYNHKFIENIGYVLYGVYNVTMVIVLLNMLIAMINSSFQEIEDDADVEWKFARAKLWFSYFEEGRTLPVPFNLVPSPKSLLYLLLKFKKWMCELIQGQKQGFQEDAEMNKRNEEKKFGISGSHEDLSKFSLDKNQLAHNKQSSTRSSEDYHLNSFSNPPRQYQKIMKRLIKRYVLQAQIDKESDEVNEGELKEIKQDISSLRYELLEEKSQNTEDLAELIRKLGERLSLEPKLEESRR

Structure (SMILES)	potentiation, percent of control	outcome
O=C1/C(=C\c2cc(Cl)c(O)c(Cl)c2)SC(=S)N1Cc1ccccc1	640% (active)	
COc1ccc(C(=O)NC(=S)NNC(=O)c2c(-c3ccccc3)noc2C)cc1		inactive
O=C(c1sc2ccccc2c1Cl)N(Cc1ccco1)C1CCS(=O)(=O)C1 (stereo not given)		inactive
Cc1cc(-c2ccc(C)c(S(=O)(=O)NCCCN(Cc3ccccc3)C(C)C)c2)on1		inactive
CCc1nc(NCCc2ccccn2)c2nnn(Cc3ccccc3F)c2n1		inactive
CN(C)CCCN(C(=O)c1ccc(S(=O)(=O)N2CCCc3ccccc32)cc1)c1nc2ccc(F)cc2s1		inactive
CSCCC(NS(=O)(=O)c1ccc2c(c1)c(=O)n(C)c(=O)n2C)C(=O)NC1CCN(Cc2ccccc2)CC1 (stereo not given)		inactive
CCC1(c2ccc(F)cc2)NC(=O)N(CC(=O)c2cc(C)n(C3CC3)c2C)C1=O (stereo not given)		inactive
CN(C)CCCN(C(=O)c1ccc(C(=O)c2ccccc2)cc1)c1nc2ccc(F)cc2s1		inactive
Cc1ccc(-n2cc(CNCC3CC(=O)N(C4CC4)C3)c(-c3cccc(C)c3)n2)cc1 (stereo not given)		inactive
CC1CCCN(CCCNC(=O)c2ccc3c(c2)N(Cc2ccccc2F)C(=O)c2ccccc2S3(=O)=O)C1 (stereo not given)		inactive
Cc1nc(/N=C(\N)NC(=O)NC2CCCCC2)nc2ccccc12		inactive
COc1ccc(C(CNC(=O)c2cccc(NS(=O)(=O)c3ccc(C)c(F)c3)c2)N(C)C)cc1 (stereo not given)		inactive
CCN1CCN(c2ccc(S(=O)(=O)N3CCCCC3)cc2NC(=O)COc2ccccc2)CC1		inactive
CCCN(CCC)CCCNC(=O)C1CCN(S(=O)(=O)c2cccc3nsnc23)CC1		inactive
